Screening data: PubChem BioAssay, National Center for Advancing Translational Sciences (NCATS)
Sfp inh: blocks B. subtilis Sfp PPTase activity. Biochemical Sfp PPTase activity, qHTS. AID 1490. Potency, µM, for the others: largest response in the series, negative = inhibition, hits mostly inhibitors. actives 3.5% (n = 310,000). Q9F4F7; active means well fitted curve in the direction sought with a large enough effect; inconclusive means small, poorly fitted or top-dose-only effect, or another doubt; inactive means no such curve, though single readings can be large; an effect the other way counts as inactive or inconclusive;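 further: the enzyme is Sfp with the accession as filed and its product quenches rhodamine fluorescence; potency means the concentration at half of the fitted maximal effect; 0% = enzyme reaction without inhibitor and -100% = no enzyme wells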
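Fluorescence-quenching assay: 15 nM Sfp-PPTase preincubated 15 min at room temperature with compound, then 5 uM rhodamine-CoA and 12.5 uM BHQ-2-labelled YbbR peptide added. Fluorescence (ex 525/em 598 nm) read at start and after 30 min; difference gives rate.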
JMJD2E inh: inhibitors of human JMJD2E histone demethylase; B2RXH2; JMJD2E catalytic domain, FDH-coupled NADH fluorescence (FDH is formaldehyde dehydrogenase); Potency, µM (series often up to 57.1 µM), without a hit: at the highest dose activity change, negative = inhibition, usual class: inhibitors; actives 1.6% (n = 230,000); AID 2147;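 further: potency means the concentration at half of the fitted maximal effect; 0% = wells with enzyme and -100% = buffer wells without enzyme; nearly all actives have a fitted effect of over 50% in size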
Target sequence (B2RXH2 1-337 limits assumed): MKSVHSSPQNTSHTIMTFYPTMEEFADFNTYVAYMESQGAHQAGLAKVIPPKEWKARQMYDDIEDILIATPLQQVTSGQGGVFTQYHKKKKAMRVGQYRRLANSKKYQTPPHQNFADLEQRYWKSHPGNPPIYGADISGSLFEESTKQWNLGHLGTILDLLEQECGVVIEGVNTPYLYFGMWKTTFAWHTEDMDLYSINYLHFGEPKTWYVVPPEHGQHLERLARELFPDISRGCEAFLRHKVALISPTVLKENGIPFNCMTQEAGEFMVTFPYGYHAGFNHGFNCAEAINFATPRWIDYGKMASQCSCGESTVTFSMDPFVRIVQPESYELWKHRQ
FBPA coupling cs: inhibits coupling enzyme system, counter-screen for aldolase hits; coupling enzyme system counterscreen, AmpLite Red fluorescence; activity change, negative = inhibition, % at 58.2 µM, hits read low; actives 0.67% (n = 290,000); AID 2472; in the data active means activity change below about -30%
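Counterscreen of the coupled detection system alone, without aldolase: glyceraldehyde-3-phosphate coupling enzymes plus AmpLite Red readout. Compounds at 57.5 uM final, 10 min RT preincubation, 20 min RT reaction, fluorescence 525/598 nm.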
ALDH1A1 inh: inhibitors of human aldehyde dehydrogenase 1A1; Purified ALDH1A1, NADH fluorescence, propionaldehyde substrate; Potency, µM (highest dose often 75.3 µM), for the others: at the highest dose activity, negative = inhibition, hits mostly inhibitors; actives 7.3% (n = 220,000);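 further: potency means the concentration at half of the fitted maximal effect; plate controls were no enzyme wells and a reference inhibitor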
GoLoco inh red: inhibitors of human Gai1-RGS12 GoLoco interaction (red fluorophore); P63096; Gai1:RGS12 GoLoco peptide FP, rhodamine, 10 min; Potency, µM (doses to about 61.6 µM), for inactives: at the top dose activity, negative = inhibition, usual class: inhibitors; actives 0.44% (n = 230,000); AID 880; active means well fitted inhibition curve with a large enough effect, not every such curve was filed as active; inactive means no such curve, though single readings can be large or run the other way; further: potency means the concentration at half of the fitted maximal effect; nearly all actives have a fitted effect of over 30% in size
NPSR antagonist: neuropeptide S receptor (human) antagonism, cAMP. CHO-NPSR cells, cAMP TR-FRET, antagonist mode. Potency, µM (titrated, usually from 38.3 µM), inactives show at the highest dose activity change, negative = inhibition, usual class: inhibitors. actives 1% (n = 220,000); active means well fitted curve in the direction sought with a large enough effect; inconclusive means small, poorly fitted or top-dose-only effect, or another doubt; inactive means no such curve, though single readings can be large; an effect the other way counts as inactive or inconclusive; further: potency means the concentration at half of the fitted maximal effect; nearly all actives have a fitted effect of over 50% in size
Target sequence (Q6W5P4 whole entry, looked up): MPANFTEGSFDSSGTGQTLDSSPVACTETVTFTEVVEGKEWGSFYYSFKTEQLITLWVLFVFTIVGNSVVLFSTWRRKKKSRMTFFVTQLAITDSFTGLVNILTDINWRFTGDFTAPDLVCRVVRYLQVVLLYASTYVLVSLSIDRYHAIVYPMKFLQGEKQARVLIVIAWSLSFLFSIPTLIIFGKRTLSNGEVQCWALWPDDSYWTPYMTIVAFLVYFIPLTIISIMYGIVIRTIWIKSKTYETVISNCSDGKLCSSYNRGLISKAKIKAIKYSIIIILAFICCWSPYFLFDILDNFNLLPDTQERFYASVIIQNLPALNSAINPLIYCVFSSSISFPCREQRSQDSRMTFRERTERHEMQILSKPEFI
* hit, by the source's call; ? = inconclusive; . = no result shown; ! = not active in a repeat; [ ] = another dose, or the depositor's remark. Compounds with a hit are over-represented: about 8.5% of the library has one in this group of screens. Unless noted, the call rests on the fitted dose curve; in most records, active means well fitted inhibition curve with a large enough effect (not every such curve was filed as active); inconclusive means small, poorly fitted or top-dose-only effect, or another doubt; inactive means no such curve, though single readings can be large or run the other way. Unless noted, on the % scale 0 is the no-effect control and ±100 the full control effect.

SMILES	Sfp inh	JMJD2E inh	FBPA coupling cs	ALDH1A1 inh	GoLoco inh red	NPSR antagonist
CC(C)c1ccc(N2C(=O)CC(=O)NC2=O)cc1	7%	.	2	.	.	.
COC(=O)c1cn(S(=O)(=O)c2ccccc2)c2ccccc12	?	.	0	.	.	.
Cc1ccc(-c2nn(C)c(=O)c3ccccc23)cc1CNC(=O)/C=C/c1ccccc1	-10%	?	3	22µM*	7%	?
CCC(C)n1c(=O)[nH]c(C)c(Br)c1=O (stereo unspecified)	12%	.	0	.	.	.
Cc1ccc(S(=O)(=O)NC(CC(=O)N2CCC3(CC2)OCCO3)c2ccco2)cc1 (stereo unspecified)	10%	5%	2	13µM*	-15%	-17%[46.1 µM]
COc1ccc(/C=C2/C(=O)NC(=O)N(c3ccc(C)c(C)c3)C2=O)cc1CN1C(=O)c2ccccc2C1=O	40µM*	-9%	7	7.9µM*	64%	-17%
COc1ccc(O)c(CN2CCCC(C(=O)c3sccc3C)C2)c1 (stereo unspecified)	4%	6%	-8	13µM*	4%	23%
C=CCOCC1CO1 (stereo unspecified)	.	.	.	?	9%	.
CCCCCCNC(=O)N[C@H](Cc1ccc(O)cc1)C(=O)NCCC[C@H]1CN2C(=NC[C@H]2CCC)N1CC1CCC1	7.9µM*	?	2	.	14µM*	-23%
N#CSCC(=O)N1c2ccccc2CCc2ccccc21	-21%	-3%	1	0.79µM*	9%	?
CC(=O)N1CCCSC1=Nc1ccccc1	10%	-3%	4	-11%	6%	18%
O=c1[nH]c(=S)n(C2CC2)c(O)c1/C=N/Nc1cccc2ccccc12	20µM*	3%	-53*	2.5µM*	.	-8%[46.1 µM]
CCN(CC)c1ccc(/C=C2\C(=O)NC(=O)N(Cc3ccco3)C2=O)cc1	?	-10%	1	0.5µM*	211%	12%
CCOC(=O)CSCCOc1ccc(C=C2C(=O)NC(=O)NC2=O)cc1OC	-85%	?	1	13µM*	5%	13%
O=C(O)CF	33%	11%	1	0%	6%	.
CCOc1ccccc1OCCCCN1CCCC1	?	0%	0	22µM*	-7%	0%[46.1 µM]
O=C1NC(=O)N(CCC2=CCCCC2)C(=O)/C1=C/c1cccs1	-15%	-8%	5	.	36%	-46%
C[C@H]1CN(C2CCC(C#N)(c3ccc(F)cc3)CC2)CC[C@@]1(C(=O)O)c1ccccc1 (stereo partly specified)	11%	-1%[25.5 µM]	-4	-8%[20.9 µM]	4%[21.6 µM]	.
O=C1NC(=O)C(=Cc2ccsc2)C(=O)N1	?	-16%	-1	-3%	9%	-29%
CCN(CCNc1ccc([N+](=O)[O-])c2cccnc12)S(=O)(=O)c1ccc(Cl)cc1	-29%	6%	-9	2.8µM*	0%	-24%[46.1 µM]
Cc1cc(C)cc(N2C(=O)NC(=O)/C(=C\c3cc(C)n(C)c3C)C2=O)c1	-8%	-4%	-1	-2%	42%	-9%
COc1cccc(-c2nc(CS(=O)CC(=O)N3CCC4(CC3)OCCO4)c(C)o2)c1 (stereo unspecified)	-3%	-20%	.	35µM*	5%	-1%[46.1 µM]
COc1ccc(/C=C2\C(=O)NC(=O)N(CCC3=CCCCC3)C2=O)c(OC)c1	56µM*	-3%	1	0.32µM*	39%	-8%[46.1 µM]
Cc1noc(C(=O)Nc2sc3c(c2C#N)CCC3)c1Cl	-25%	?	-20	13µM*	-8%	-6%[46.1 µM]
CN1[C@@H]2CC[C@H]1CC(O[C@@H](c1ccccc1)c1ccc(Cl)cc1)C2 (stereo partly specified)	?	-23%	-7	5%	-15%	.
SMILES	Sfp inh	JMJD2E inh	FBPA coupling cs	ALDH1A1 inh	GoLoco inh red	NPSR antagonist
O=C1NC(=O)N(Cc2ccc(F)cc2)C(=O)/C1=C\C=C\c1ccco1	?	-3%	1	.	201%	?
COC(=O)N(c1ccccc1)P1(=S)OCCO1	5.6µM*	-3%	-2	4µM*	-12%	?
CCN1C[C@]2(C)CC[C@H](OC)[C@@]34[C@H]1C1(OCO[C@@]15C[C@H](OC)C1C[C@]3(O)C5[C@H]1OC)[C@@H](O)[C@H]24	8%	8%	2	2%	2%	.
Nc1ccc(-c2ccc(N)c(Cl)c2)cc1Cl	.	.	.	?	3%	.
O=C(CN1CCCCC1)c1ccc2c(c1)OCO2	13%	-4%	-1	.	-2%	5%
O=C(CN1CCCCC1)c1ccccc1F	16%	-3%	0	3%	1%	2%
CCN(CC)P(=S)(c1c(C)nc2ccccn12)c1c(C)nc2ccccn12	50µM*	-15%	1	?	-2%	-51%
CSCC[C@H](NC(=O)[C@H](CC(C)C)NC(=O)[C@@H](Cc1cnc[nH]1)NC(=O)[C@H](Cc1ccccc1)NC(=O)[C@@H](Cc1ccccc1)NC(=O)[C@@H](N)Cc1ccc(O)cc1)C(N)=O	10%	.	-1	.	.	.
O=c1c2ccccc2nc(/C=C/c2ccccc2)n1-c1ccc(O)cc1	11%	.	-2	.	.	.
CO/C1=C\C(C)=C\[C@@H](C)[C@@H](O)[C@@H](C)C/C(C)=C/C=C/[C@H](OC)[C@@H]([C@@H](C)[C@@H](O)[C@H](C)[C@@]2(O)C[C@@H](O)[C@H](C)C(C(C)C)O2)OC1=O (stereo partly specified)	-5%	.	-10	.	.	.
CC(=O)Nc1ccc(N(C(=O)Cn2nnc3ccccc32)C(C(=O)NC2CCCC2)c2ccc(O)c(O)c2)cc1 (stereo unspecified)	-14%	7.9µM*	-2	-10%	4%	-14%
Cc1cc(SCC(=O)N/N=C/c2ccco2)nc2ccccc12	5%	-10%	-32*	-13%	13%	12%
CCOc1ccc(N2C(=O)NC(=O)/C(=C\c3ccccc3[N+](=O)[O-])C2=O)cc1	45µM*	-28%	8	.	-6%	0%
Cc1ccc2c(c1)Cc1c(C(=O)NN3CCCCC3)nn(-c3ccc(Cl)cc3Cl)c1-2	?	.	-19	.	.	.
CC(=O)c1ccc(OC(C)C)c(Cc2c(O)[nH]c(=S)[nH]c2=O)c1	22µM*	2%	2	18µM*	-8%	-1%
COCCNC(=O)Cn1cc(C=C2C(=O)NC(=O)NC2=O)c2ccccc21	15%	.	2	.	.	.
CN(CCC(=O)O)C1=Nc2ccc(Cl)cc2C(c2ccccc2)=[N+]([O-])C1	.	.	.	7%[13.5 µM]	4%[14.2 µM]	.
Cc1ccc(N2C(=O)NC(=O)/C(=C/c3cnn(-c4ccc(C)cc4)c3)C2=O)cc1	-3%	-2%	1	2.5µM*	9%	-49%
CCC(C)(C)c1ccc(O)cc1	10%	.	.	-12%	8.9µM*!	.
Cc1cc(C)cc(OP(=O)(Oc2cc(C)cc(C)c2)Oc2cc(C)cc(C)c2)c1	.	.	.	?	4%	.
Cc1cc(/C=C2\C(=O)NC(=O)N(c3ccc(Cl)cc3)C2=O)c(C)n1C	-13%	1%	1	-7%	114%	-1%
CC[C@H](/C=C/[C@@H](C)[C@H]1CC[C@H]2C3CC=C4C[C@@H](O)CC[C@]4(C)C3CC[C@]12C)C(C)C (stereo partly specified)	34%	-1%	0	11%	1%	.
CC(C)NC(=O)N1CCCC2(CCN(C(=O)Oc3ccccc3)CC2)C1	-1%	.	-2	3%	16%	.
O=C(CN1CCCCC1)c1ccccc1Cl	-18%	-5%	0	13µM*	16%	17%
